What all share (test): DAPPL (digital affinity profiling via proximity ligation, sequencing); 10 mM Tris-HCl pH 7.5, 50 mM NaCl, 1 mM DTT, 4% glycerol, room temperature, 30 min; GST-TFs on glutathione beads, 16-mer random dsDNA library, 0.1% formaldehyde crosslink after washing; high values mean tight binding
One test has as its target T1, FLI1 (Homo sapiens, UniProt Q01543 1-452).
T1 sequence: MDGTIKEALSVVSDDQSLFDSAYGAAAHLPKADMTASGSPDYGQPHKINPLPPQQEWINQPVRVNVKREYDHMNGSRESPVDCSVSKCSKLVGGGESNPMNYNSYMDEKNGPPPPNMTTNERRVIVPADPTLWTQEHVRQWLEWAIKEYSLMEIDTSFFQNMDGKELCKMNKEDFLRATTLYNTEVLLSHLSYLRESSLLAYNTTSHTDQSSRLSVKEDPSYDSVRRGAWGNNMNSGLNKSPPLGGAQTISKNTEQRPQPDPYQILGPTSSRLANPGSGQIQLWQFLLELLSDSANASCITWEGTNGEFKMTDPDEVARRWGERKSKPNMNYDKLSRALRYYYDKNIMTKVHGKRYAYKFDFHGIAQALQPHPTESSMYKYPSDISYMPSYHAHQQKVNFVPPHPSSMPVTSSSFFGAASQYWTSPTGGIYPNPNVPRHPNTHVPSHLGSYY
Conditions: protein: recombinant; tags: N-terminal GST; dsDNA, one strand shown. The procedure, abridged:
(§1)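 Pools of DNA-barcoded human transcription factors, expressed in yeast as GST fusions on glutathione beads and combined with a tag-only sample, were incubated with 200 nmole of a 16-mer random double-stranded DNA library. Incubation took 30 min at room temperature in Tris/NaCl/DTT/glycerol buffer and was followed by washing, 0.1% formaldehyde crosslinking, proximity ligation (BsaI/T4 ligase, 1 h, 37 °C), PCR amplification and sequencing on an Illumina NextSeq500. Binding signal is the ratio of a hexamer's read frequency for a factor to its frequency for the tag-only sample.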

A further test deals with T2, ELK1 (Homo sapiens, UniProt P19419 1-428).
T2 sequence: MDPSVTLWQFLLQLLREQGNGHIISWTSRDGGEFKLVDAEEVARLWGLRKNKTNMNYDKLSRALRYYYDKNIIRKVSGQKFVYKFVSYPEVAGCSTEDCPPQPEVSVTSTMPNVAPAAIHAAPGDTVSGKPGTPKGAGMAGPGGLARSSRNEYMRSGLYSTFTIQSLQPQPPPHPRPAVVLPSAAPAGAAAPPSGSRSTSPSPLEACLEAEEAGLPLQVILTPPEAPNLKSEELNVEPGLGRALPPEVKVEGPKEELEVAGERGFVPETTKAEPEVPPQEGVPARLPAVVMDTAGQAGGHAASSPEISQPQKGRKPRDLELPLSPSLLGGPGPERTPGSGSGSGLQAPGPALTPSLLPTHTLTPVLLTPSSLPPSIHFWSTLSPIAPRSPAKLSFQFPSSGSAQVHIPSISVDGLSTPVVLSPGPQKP
To be noted: protein: recombinant; tags: N-terminal GST; dsDNA, one strand shown. The procedure, abridged:
as §1

In another test the target is T3, GABPA (Homo sapiens, UniProt Q06546 1-454).
T3 sequence: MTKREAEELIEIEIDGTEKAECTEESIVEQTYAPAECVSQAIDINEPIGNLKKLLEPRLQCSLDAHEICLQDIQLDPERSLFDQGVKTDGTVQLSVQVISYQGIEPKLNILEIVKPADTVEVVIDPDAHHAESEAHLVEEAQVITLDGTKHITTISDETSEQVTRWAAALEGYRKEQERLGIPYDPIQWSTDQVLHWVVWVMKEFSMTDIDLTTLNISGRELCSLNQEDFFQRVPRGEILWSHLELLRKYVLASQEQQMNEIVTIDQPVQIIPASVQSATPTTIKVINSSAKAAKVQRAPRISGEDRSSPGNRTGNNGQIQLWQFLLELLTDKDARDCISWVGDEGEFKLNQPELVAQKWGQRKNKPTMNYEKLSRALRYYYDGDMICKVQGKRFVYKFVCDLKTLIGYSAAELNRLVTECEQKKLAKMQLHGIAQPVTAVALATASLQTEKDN
Conditions: protein: recombinant; tags: N-terminal GST; dsDNA, one strand shown. The procedure, abridged:
as §1

The target of another test is T4, ERG (Homo sapiens, UniProt P11308 1-479).
T4 sequence: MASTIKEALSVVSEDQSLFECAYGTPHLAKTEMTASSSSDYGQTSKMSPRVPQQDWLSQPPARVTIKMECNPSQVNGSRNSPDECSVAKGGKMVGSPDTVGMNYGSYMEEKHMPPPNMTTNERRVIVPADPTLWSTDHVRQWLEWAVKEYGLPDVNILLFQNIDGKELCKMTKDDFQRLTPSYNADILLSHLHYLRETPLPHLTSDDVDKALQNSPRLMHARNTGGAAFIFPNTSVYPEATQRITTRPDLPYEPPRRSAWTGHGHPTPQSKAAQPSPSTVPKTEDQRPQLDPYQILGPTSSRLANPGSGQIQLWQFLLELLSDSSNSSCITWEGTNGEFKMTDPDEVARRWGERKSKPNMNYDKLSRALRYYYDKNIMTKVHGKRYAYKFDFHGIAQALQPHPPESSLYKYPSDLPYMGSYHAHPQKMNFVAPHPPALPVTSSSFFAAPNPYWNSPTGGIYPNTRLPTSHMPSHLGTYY
To be noted: protein: recombinant; tags: N-terminal GST; dsDNA, one strand shown. The procedure, abridged: as §1

For a further test, the target named is T5, EHF (Homo sapiens, UniProt Q9NZC4 1-300).
T5 sequence: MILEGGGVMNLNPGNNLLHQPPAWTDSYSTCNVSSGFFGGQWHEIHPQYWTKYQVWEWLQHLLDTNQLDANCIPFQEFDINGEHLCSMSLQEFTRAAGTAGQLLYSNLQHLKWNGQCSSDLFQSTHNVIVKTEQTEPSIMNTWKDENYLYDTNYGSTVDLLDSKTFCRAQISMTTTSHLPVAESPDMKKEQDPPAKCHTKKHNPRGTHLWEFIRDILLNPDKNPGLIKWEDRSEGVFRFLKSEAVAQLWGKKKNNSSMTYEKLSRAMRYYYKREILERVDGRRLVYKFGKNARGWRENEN
To be noted: protein: recombinant; tags: N-terminal GST; dsDNA, one strand shown. In outline: as §1

The next test concerns the target SPI1 (Homo sapiens, UniProt P17947 1-270). To be noted: protein: recombinant; tags: N-terminal GST; dsDNA, one strand shown. The procedure, abridged: as §1
In another test the target is SPIB (Homo sapiens, UniProt Q01892 1-262). To be noted: protein: recombinant; tags: N-terminal GST; dsDNA, one strand shown. In outline:
as §1

In another test the target is T6, ELK3 (Homo sapiens, UniProt P41970 1-407).
T6 sequence: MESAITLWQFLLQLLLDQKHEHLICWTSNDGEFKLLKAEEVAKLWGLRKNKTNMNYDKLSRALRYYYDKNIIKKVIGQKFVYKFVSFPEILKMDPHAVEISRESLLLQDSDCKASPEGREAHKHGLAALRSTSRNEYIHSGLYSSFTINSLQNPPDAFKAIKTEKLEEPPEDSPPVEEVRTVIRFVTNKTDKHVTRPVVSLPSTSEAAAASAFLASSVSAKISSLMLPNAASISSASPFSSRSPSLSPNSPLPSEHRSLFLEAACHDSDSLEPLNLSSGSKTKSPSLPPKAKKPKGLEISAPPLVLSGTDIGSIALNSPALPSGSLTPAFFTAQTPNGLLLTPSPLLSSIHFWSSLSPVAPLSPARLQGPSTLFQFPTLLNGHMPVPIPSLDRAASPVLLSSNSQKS
To be noted: protein: recombinant; tags: N-terminal GST; dsDNA, one strand shown. In outline:
as §1

In a further test the target is ETV5 (Homo sapiens, UniProt P41161 1-510). To be noted: protein: recombinant; tags: N-terminal GST; dsDNA, one strand shown. In outline: as §1
For the next test, the target named is HSF1 (Homo sapiens, UniProt Q00613 1-529). Conditions: protein: recombinant; tags: N-terminal GST; chain copies: 3; dsDNA, one strand shown. The procedure, abridged: as §1
A further test has as its target T7, SPIC (Homo sapiens, UniProt Q8N5J4 1-248).
T7 sequence: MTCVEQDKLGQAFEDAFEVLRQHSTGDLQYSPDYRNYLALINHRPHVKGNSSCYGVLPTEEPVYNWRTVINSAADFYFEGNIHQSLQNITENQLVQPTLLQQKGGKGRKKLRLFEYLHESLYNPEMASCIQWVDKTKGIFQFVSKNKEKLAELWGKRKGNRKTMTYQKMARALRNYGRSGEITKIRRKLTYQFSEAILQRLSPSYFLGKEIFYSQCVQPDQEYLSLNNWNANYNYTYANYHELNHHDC
To be noted: protein: recombinant; tags: N-terminal GST; dsDNA, one strand shown. In outline: as §1

A further test has as its target ELF4 (Homo sapiens, UniProt Q99607 1-663). Conditions: protein: recombinant; tags: N-terminal GST; dsDNA, one strand shown. In outline: as §1
A further test deals with T8, ELK4 (Homo sapiens, UniProt P28324-2 1-405).
T8 sequence: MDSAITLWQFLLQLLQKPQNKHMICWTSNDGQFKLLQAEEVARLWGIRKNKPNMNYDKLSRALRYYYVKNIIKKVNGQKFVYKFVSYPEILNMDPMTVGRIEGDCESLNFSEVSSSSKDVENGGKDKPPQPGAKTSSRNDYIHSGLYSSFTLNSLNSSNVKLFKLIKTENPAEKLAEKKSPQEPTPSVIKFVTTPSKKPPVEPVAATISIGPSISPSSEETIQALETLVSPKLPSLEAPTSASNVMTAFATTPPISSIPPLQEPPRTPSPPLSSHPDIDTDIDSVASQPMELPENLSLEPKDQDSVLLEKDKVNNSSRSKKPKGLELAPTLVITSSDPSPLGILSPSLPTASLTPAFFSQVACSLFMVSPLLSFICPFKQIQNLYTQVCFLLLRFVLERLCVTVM
To be noted: protein: recombinant; tags: N-terminal GST; dsDNA, one strand shown. The procedure, abridged: as §1

The target of a further test is T9, ETV2 (Homo sapiens, UniProt O00321 1-342).
T9 sequence: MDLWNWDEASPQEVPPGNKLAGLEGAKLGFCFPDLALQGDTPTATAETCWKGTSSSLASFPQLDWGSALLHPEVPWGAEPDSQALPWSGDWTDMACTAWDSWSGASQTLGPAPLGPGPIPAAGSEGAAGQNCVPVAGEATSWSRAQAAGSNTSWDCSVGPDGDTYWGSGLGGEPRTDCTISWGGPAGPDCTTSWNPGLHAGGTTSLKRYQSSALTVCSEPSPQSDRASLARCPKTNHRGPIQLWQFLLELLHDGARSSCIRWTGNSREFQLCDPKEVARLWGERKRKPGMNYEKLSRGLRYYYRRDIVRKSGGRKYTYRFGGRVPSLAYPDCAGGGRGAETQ
Conditions: protein: recombinant; tags: N-terminal GST; dsDNA, one strand shown. The procedure, abridged:
as §1

The target in the next test is T10, ELF3 (Homo sapiens, UniProt P78545 1-371).
T10 sequence: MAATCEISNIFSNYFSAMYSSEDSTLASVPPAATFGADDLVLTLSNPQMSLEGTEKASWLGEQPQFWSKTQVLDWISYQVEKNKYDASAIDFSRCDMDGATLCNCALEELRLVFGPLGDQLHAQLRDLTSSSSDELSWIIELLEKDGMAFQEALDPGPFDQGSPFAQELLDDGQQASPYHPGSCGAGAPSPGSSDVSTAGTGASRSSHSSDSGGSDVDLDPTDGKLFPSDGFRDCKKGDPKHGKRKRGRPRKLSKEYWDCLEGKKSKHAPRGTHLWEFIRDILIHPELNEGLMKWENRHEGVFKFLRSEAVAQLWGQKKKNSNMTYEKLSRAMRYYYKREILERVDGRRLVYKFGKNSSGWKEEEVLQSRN
Conditions: protein: recombinant; tags: N-terminal GST; dsDNA, one strand shown. In outline:
as §1

Another test has as its target CRX (Homo sapiens, UniProt O43186 1-299). To be noted: protein: recombinant; tags: N-terminal GST; dsDNA, one strand shown. In outline:
as §1

In another test the target is ETV1 (Homo sapiens, UniProt P50549 1-477). Conditions: protein: recombinant; tags: N-terminal GST; dsDNA, one strand shown. In outline: as §1
Sequence of ETV1 (P50549 whole entry): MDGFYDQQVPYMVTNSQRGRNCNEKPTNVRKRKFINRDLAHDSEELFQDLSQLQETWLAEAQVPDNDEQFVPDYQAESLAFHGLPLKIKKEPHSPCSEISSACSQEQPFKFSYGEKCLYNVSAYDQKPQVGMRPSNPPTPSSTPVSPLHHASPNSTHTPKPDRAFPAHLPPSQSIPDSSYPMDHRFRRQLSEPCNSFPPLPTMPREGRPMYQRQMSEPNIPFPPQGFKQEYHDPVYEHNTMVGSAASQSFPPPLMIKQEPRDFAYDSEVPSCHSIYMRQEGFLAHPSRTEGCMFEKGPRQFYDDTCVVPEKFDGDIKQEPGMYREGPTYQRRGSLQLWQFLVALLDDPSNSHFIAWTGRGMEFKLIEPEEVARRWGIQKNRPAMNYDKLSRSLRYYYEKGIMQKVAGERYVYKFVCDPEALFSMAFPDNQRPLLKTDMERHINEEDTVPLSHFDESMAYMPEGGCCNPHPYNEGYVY

Sequence of ELF4 (Q99607 whole entry): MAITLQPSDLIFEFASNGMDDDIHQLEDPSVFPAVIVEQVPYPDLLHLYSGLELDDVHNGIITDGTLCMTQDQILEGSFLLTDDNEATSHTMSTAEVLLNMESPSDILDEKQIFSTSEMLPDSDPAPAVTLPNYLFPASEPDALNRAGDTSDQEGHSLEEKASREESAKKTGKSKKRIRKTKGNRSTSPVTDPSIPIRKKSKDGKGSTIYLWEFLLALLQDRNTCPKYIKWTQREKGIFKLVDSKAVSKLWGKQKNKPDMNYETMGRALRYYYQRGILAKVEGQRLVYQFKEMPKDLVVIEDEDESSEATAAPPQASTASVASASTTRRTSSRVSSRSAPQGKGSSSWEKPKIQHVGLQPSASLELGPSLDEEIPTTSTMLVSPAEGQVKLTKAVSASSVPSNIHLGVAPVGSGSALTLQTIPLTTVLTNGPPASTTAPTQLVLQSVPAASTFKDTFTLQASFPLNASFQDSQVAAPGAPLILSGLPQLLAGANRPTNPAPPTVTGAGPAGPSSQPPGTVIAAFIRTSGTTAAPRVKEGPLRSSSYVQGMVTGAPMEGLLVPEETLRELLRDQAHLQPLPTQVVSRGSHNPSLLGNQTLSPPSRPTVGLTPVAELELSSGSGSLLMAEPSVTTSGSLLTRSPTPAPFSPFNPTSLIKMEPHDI
Sequence of SPIB (Q01892 whole entry): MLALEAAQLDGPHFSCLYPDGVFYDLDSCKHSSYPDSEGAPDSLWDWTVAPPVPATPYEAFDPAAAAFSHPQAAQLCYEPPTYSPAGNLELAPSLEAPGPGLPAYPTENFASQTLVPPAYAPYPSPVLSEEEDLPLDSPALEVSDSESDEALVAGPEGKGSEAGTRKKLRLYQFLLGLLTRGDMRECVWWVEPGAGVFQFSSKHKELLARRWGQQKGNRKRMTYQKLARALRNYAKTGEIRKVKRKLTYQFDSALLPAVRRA
Sequence of CRX (O43186 whole entry): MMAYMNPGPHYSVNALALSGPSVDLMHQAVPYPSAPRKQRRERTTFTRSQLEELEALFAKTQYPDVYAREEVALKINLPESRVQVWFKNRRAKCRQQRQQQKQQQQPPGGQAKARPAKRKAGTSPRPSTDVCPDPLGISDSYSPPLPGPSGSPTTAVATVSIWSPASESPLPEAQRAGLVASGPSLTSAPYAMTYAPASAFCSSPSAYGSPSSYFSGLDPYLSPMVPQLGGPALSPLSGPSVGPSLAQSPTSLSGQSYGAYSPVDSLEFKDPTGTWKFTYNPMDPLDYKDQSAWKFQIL
Sequence of HSF1 (Q00613 whole entry): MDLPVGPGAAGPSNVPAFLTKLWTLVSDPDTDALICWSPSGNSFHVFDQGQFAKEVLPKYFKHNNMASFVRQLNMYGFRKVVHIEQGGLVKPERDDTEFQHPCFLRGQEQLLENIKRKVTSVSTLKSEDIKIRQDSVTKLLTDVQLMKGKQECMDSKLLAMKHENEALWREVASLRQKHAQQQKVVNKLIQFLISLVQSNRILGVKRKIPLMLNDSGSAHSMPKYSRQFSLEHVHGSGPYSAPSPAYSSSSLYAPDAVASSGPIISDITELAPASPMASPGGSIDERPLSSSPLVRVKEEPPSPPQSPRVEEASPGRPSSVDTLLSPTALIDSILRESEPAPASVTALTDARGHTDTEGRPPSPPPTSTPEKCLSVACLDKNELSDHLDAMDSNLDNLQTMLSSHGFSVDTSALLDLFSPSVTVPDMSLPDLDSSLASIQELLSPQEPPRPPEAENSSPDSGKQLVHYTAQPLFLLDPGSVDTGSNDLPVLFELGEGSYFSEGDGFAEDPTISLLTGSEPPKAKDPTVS
Sequence of ETV5 (P41161 whole entry): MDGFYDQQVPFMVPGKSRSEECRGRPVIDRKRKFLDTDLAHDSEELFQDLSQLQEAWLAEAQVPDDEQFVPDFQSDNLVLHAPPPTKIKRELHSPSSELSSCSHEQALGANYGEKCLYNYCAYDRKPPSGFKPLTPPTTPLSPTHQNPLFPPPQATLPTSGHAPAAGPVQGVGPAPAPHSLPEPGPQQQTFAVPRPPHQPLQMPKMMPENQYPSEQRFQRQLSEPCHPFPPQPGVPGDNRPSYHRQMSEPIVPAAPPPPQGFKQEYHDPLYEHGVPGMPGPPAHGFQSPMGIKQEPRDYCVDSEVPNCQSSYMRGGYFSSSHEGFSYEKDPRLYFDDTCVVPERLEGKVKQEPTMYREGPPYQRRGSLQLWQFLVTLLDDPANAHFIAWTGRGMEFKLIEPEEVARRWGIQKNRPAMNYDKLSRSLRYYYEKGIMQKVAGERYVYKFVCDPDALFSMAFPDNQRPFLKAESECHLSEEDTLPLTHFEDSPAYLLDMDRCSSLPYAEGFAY

For the sequence AGGTTT, the binding signal in the test with FLI1 is 1.02 fold enrichment (6-mer frequency, TF over GST control); in the test with ELK1, 1.04 fold enrichment (6-mer frequency, TF over GST control); in the test with GABPA, 1.08 fold enrichment (6-mer frequency, TF over GST control); with ERG, 1.06 fold enrichment (6-mer frequency, TF over GST control); with EHF it was 1.07 fold enrichment (6-mer frequency, TF over GST control); with SPI1, 1.06 fold enrichment (6-mer frequency, TF over GST control). Moreover, the binding signal was 1.04 fold enrichment (6-mer frequency, TF over GST control) with SPIB; 1.13 fold enrichment (6-mer frequency, TF over GST control) in the test with ELK3; 1.05 fold enrichment (6-mer frequency, TF over GST control) in the test with ETV5; 1.04 fold enrichment (6-mer frequency, TF over GST control) with HSF1; 1.03 fold enrichment (6-mer frequency, TF over GST control) with SPIC; 1.07 fold enrichment (6-mer frequency, TF over GST control) in the test with ELF4. For the same sequence, the binding signal with ELK4 was 1.06 fold enrichment (6-mer frequency, TF over GST control); in the test with ETV2, 1.05 fold enrichment (6-mer frequency, TF over GST control); with ELF3, 1.07 fold enrichment (6-mer frequency, TF over GST control); with CRX it was 1.19 fold enrichment (6-mer frequency, TF over GST control); with ETV1, 1.1 fold enrichment (6-mer frequency, TF over GST control).

Source of the values: paper PMC7862700, “An all-to-all approach to the identification of sequence-specific readers for epigenetic DNA modifications on cytosine”.
